Source: PubChem BioAssay (National Center for Advancing Translational Sciences (NCATS))
HepG2 viability: HepG2 cytotoxicity, counter-screen for TGF-b inhibitors | HepG2 CAGA-GFP viability, ATP luminescence, 18 h | Potency, µM (doses to about 46.1 µM), without a hit: at the top dose activity change, negative = cytotoxicity, usual class: cytotoxic | 0.76% of 410,000 active; note: potency is the fitted concentration of half-maximal effect
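CellTiter-Glo luminescence gave cytotoxicity after 18 hours at 37 degrees C. The cells were HepG2 CAGA-GFP in 1% FBS DMEM, stimulated with 500 pg/mL TGF-beta after compound addition. %Activity was normalised to no-cell wells (complete cell-killing) and DMSO (no toxicity), and curves were fitted and classified.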
TDP1 inh: TDP1 (human) enzyme inhibition | Q9NUW8 | recombinant TDP1, AlphaScreen DNA substrate cleavage | Potency, µM (highest dose often 130 µM), without a hit: at the top dose activity change, negative = inhibition, hits mostly inhibitors | 0.28% of 350,000 active | AID 485290; note: potency is the fitted concentration of half-maximal effect; % is set by controls: 0 for no effect and ±100 for the full control effect; nearly all actives have a fitted effect of over 40% in size
Target sequence (Q9NUW8 whole entry, looked up): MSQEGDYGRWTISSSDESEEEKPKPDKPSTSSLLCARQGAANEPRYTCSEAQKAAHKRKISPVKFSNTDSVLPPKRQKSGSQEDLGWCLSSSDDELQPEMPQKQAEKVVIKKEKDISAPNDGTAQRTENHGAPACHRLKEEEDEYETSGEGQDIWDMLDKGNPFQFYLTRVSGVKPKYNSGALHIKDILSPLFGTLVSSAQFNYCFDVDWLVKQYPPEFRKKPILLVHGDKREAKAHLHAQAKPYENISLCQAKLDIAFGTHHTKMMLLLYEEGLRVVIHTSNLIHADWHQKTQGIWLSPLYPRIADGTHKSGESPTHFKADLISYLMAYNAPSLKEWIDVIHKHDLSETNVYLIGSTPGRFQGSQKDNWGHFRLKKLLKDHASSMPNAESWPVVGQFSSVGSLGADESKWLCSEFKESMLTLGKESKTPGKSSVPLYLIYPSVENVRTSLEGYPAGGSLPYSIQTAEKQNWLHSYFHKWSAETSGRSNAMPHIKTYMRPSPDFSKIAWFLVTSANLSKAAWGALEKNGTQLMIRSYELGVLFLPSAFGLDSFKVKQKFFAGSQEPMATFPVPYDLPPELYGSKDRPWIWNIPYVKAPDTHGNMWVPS
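E. coli-derived human Tdp1, 1 nM final. Cpd preinc 15 min RT; substrate 15 nM final, 5 min RT; AS bead mix 10 ug/ml final, 10 min RT. Signal loss = tyrosine-FITC cleavage. No-enzyme wells = max signal.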
TGFb inhibitor: blocks TGF-b signaling; 1.2% of 410,000 active; AID 588855; HepG2 CAGA-GFP TGF-b/SMAD3 reporter, GFP fluorescence, 18 h; TGF-beta stimulated, 500 pg/mL final; Potency, µM (titrated, usually from 46.1 µM), for inactives: at the top dose activity, negative = inhibition, hits mostly inhibitors; note: potency is the fitted concentration of half-maximal effect; % is set by controls: 0 for no effect and ±100 for the full control effect; nearly all actives have a fitted effect of over 65% in size
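TGF-beta reporter screen: HEPG2 CAGA-GFP, 1% FBS, 500 pg/mL TGF-beta final, 18 h; per-cell GFP summed per well; curves fitted and categorized by class.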
TDP1 cell noCPT: qHTS for Inhibitors of human tyrosyl-DNA phosphodiesterase 1 (TDP1): qHTS in cells in absence of CPT; AID 686978, 2013; Potency, µM (top dose mostly 46.2 µM), inactives show at the top dose activity change, negative = growth inhibition, usual class: inhibitors; DT40 Tdp1-/- hTDP1 cells, no CPT, ATP luminescence, 48 h; 15% of 420,000 active; note: potency is the fitted concentration of half-maximal effect; % is set by controls: 0 for no effect and ±100 for the full control effect; nearly all actives have a fitted effect of over 55% in size
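Growth of hTDP1-complemented DT40 Tdp1-knockout cells is measured by ATP luminescence after at least 48 hr compound exposure at 37 °C, with DMSO substituting for the 20 nM CPT used in the parallel screen.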
DT40 TDP1 CPT: growth inhibition of DT40 Tdp1-/-;hTDP1 cells with camptothecin (screen for TDP1 inhibitors); Potency, µM (highest dose often 46.2 µM), without a hit: at the highest dose activity change, negative = growth inhibition, usual class: inhibitors; 12% of 420,000 active; chicken DT40 Tdp1-/-;hTDP1 cells + 20 nM CPT, ATP luminescence, 48 h; note: potency is the fitted concentration of half-maximal effect; % is set by controls: 0 for no effect and ±100 for the full control effect; nearly all actives have a fitted effect of over 55% in size
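Chicken DT40 Tdp1-/- cells stably complemented with human TDP1 were seeded at 400 cells/well in medium containing 20 nM camptothecin, exposed to pin-transferred compounds, and grown at 37 °C for at least 48 hr. Viability was read as ATP luminescence.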
IL-1B inflam inh: inflammasome signaling inhibition, IL-1 beta readout. THP-1 LPS/ATP IL-1B secretion, AlphaLISA, 16 h; stronger effect = lower value. activity change, % at 57.5 µM. 4.7% of 360,000 active; in the data active = activity change below about -50%; inconclusive = mostly about -30% to -49%; note: % is set by controls: 0 for no effect and ±100 for the full control effect
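Secreted IL-1B measured by AlphaLISA bead assay after 16 h compound exposure of THP-1 cells; compounds (final up to 57.5 uM) added 1 h before LPS (250 ng/mL) and ATP (1.25 mM) stimulation; lower signal means less secretion.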
* marks the source's active call; other numbers are inactive results; ? = inconclusive; nt = no result shown; [ ] = dose if it differs, or a comment. Most compounds without a hit are left out; they make up all but 18% or so of the library. Unless noted, calls come from the whole dose curve; as a rule, active = well fitted curve in the direction sought with a large enough effect; inconclusive = small, poorly fitted or top-dose-only effect, or another doubt; inactive = no such curve, though single readings can be large; an effect the other way counts as inactive or inconclusive.

SMILES | HepG2 viability | TDP1 inh | TGFb inhibitor | TDP1 cell noCPT | DT40 TDP1 CPT | IL-1B inflam inh
Clc1ccc(CSc2ncnc3nc[nH]c23)cc1 | -21% | 4% | -17% | 23µM* | ? | -3
O=C(CN(C(=O)CCC(=O)Nc1nccs1)c1ccccc1F)NCc1ccc(F)cc1 | 22% | 0% | 44% | -21% | 0% | 10
Cc1ccc(NC(=O)Cn2c(-c3ccc4c(c3)OCO4)cn(-c3ccccc3)c2=O)cc1C | -1% | 0% | -7% | -13% | -4% | nt
CC(C)(C)NC(=O)COC(=O)c1ccccc1Oc1ccccc1 | -4% | 4% | 8% | -5% | -27% | 3
CC(C)(C)OC(=O)N1CC=C2C(C#N)=C(N)C(C#N)(C#N)C(c3cccs3)C2C1 (stereo not given) | -27% | 7% | ? | 23µM* | ? | -21
COc1cccc(NC(=O)COC(=O)CC(NC(N)=O)c2ccc(Cl)cc2)c1 (stereo not given) | 7% | 5% | 2% | 7% | -1% | 26
COc1cccc(CNC23CC4CC(CC(C4)C2)C3)c1OCc1ccccc1 | -73% | 3% | ? | 10µM* | 9.2µM* | -97*
CCCn1c2ccccc2c2nnc(SCC(=O)Nc3cc(C)on3)nc21 | -1% | 9% | 20% | ? | -19% | -6
CN(C)c1ccc(C(=S)N2CCCCCC2)cc1 | -56% | 10% | -6% | 16µM* | ? | 3
Cc1cc2nc(/C(C#N)=C\c3ccc(-c4ccccc4C(=O)O)o3)[nH]c2cc1C | -20% | nt | 155% | -15% | 1% | -20
COc1cc(OC)cc(-n2c(=O)c3ccccc3n(CC(=O)NCCc3ccc(OC)c(OC)c3)c2=O)c1 | 7% | 6% | 2% | -27% | -12% | nt
CC(C)c1ccc(CC(=O)N2CCC2(C)C(=O)Nc2cnc3ccccc3c2)cc1 (stereo not given) | -29% | nt | -10% | ? | 16µM* | -20
CC(C)C[C@@H](CN1CCC[C@@H]1CN1C(=S)NC[C@@H]1Cc1ccccc1)N1C[C@H](Cc2ccc(O)cc2)N(CC2CCCCCC2)C1=S | -80% | nt | ? | 18µM* | 13µM* | -15
Cc1ccc(S(=O)(=O)CCC(=O)NC2CCCC2)cc1 | 16% | 3% | 10% | 13% | -16% | 7
O=C(c1cccc(F)c1)N1CCCC(C(=O)N2CCN(c3ccccc3)CC2)C1 (stereo not given) | 4% | 2% | -10% | ? | 8% | nt
O=C(c1cccc(Cl)c1)N1CCC2CC1c1cc(-c3ccccc3)ccc12 (stereo not given) | -39% | nt | ? | ? | ? | 2
COC(=O)c1ccccc1NC(=O)N1CCc2c(sc3c2CCCC3)C1c1ccc(F)cc1 (stereo not given) | 3% | 6% | -2% | -29% | -27% | nt
Cn1cc(C(=O)c2cccc(Cl)c2)cc1/C=N\O | -10% | 4% | -16% | -19% | 1% | -64*
COC(=O)c1ccc(COC(=O)c2ccc(CS(=O)(=O)c3ccc(C)cc3)cc2)cc1 | -42% | 4% | 0% | -1% | 3% | 10
COc1ccc(-n2cc(CNCCc3cscn3)c(-c3ccccc3Cl)n2)cc1 | -38% | 4% | -23% | 12µM* | 16µM* | -63*
COc1cc(/C=C2/SC(=Nc3ccc(O)cc3)NC2=O)cc(OC)c1O | -16% | -1% | 20% | 12µM* | 16µM* | 29
COCCn1c(SCC(=O)N2CCC(C)CC2)nc2c([nH]c3ccccc32)c1=O | 3% | -2% | ? | ? | ? | 11
Cc1cccc(NC(=O)CNC(=O)COc2cccnc2[N+](=O)[O-])c1C | -10% | -1%[56.1 µM] | -2% | 4% | -8% | -2
CCOC(=O)C1CCN(c2nc(N)c3c(N)nc(SCC(=O)O)cc3c2C#N)CC1 | -1% | 28µM* | -1% | ? | ? | 21
Cc1cc(C)nc(N/N=C2/CCCC/C2=C\c2ccccc2)n1 | -47% | 8% | ? | 1.2µM* | 2.1µM* | ?
SMILES | HepG2 viability | TDP1 inh | TGFb inhibitor | TDP1 cell noCPT | DT40 TDP1 CPT | IL-1B inflam inh
Cc1ccccc1Oc1ccc2c(c1)[C@@H]1C[C@H](N(C)C(=O)NC3CCCCC3)[C@H]([C@H](C)O)C(=O)N1CC2 | 4% | nt | -46% | ? | ? | -20
CCNc1ncc2nc(-c3ccc(OC)cc3)c(=O)n(C)c2n1 | nt | nt | nt | -6% | ? | nt
CCCN1CCN(CCCNC(=O)c2cnn(-c3ccc(F)cc3)c2-n2cccc2)CC1 | -6% | 0% | 4% | nt | nt | nt
CC1CCC(C#N)(N(C)C(=O)CSc2nnc(C3CC3)n2C2CC2)CC1 (stereo not given) | -51% | 1%[56.1 µM] | 3% | 15% | 9% | 10
CCN(CC)S(=O)(=O)c1cc(NS(=O)(=O)c2cccs2)ccc1C | -29% | 0% | 8% | 5.8µM* | -23% | 14
Cc1cccc(-n2cc(CN3CCN(c4ccccn4)CC3)c(-c3cccc(F)c3)n2)c1 | -5% | 3% | -13% | -3% | ? | 3
COc1ccc(NC(=O)Cn2c(=O)n(Cc3ccccc3)c(=O)c3sc4ccccc4c32)cc1 | -2% | 6% | 1% | 13µM* | -22% | nt
COc1ccc(NC(=O)C(Cc2ccccc2)n2cccc2)cc1OC (stereo not given) | -16% | 10% | -28% | 21µM* | 8.2µM* | -12
CCOc1ccccc1NC(C)C(=O)NC(=O)NC1CCCCC1 (stereo not given) | 4% | 5% | 20% | -28% | 18µM* | 39
CC(OC(=O)c1cc(Br)ccc1O)C(=O)Nc1ccc(S(=O)(=O)N2CCCC2)cc1 (stereo not given) | 0% | 0% | ? | 16µM* | ? | ?
Cc1ccc(S(=O)(=O)N2CCN(C(=O)c3cc(S(=O)(=O)N(C)C)ccc3N3CCCC3)CC2)cc1 | 0% | -1% | -1% | -29% | -12% | -16
OC[C@@H]1CN(Cc2ccc(Cl)cc2)C[C@H](n2cnc3c(NC4CCCC4)ncnc32)O1 | -2% | nt | -3% | ? | 21µM* | 17
COc1cccc2sc(Nc3nnc(-c4ccc(F)cc4)o3)nc12 | 13µM* | 3% | -23% | 5.8µM* | 5.8µM* | 15
CCc1cccc(Nc2c3c(nc4ncnn24)CCC3)c1 | -6% | 0% | -3% | 21µM* | ? | 86
CCOc1ccc(-c2csc3ncnc(Nc4cccc(O)c4)c23)cc1 | -30% | 1% | 6% | ? | ? | nt
